# Source: PubChem BioAssay
# CRE Fsk mod: Cell signaling CRE-BLA (Fsk stim); hit rate 2.5% among 71,000; Potency, µM (highest dose often 38.2 µM), most hits filed as activators; CHO CRE-bla reporter (cAMP response element driving beta-lactamase), forskolin EC10, beta-lactamase ratio; active = well fitted activation curve with a large enough effect in the signal ratio, with a control signal flat, not every such curve was filed as active; inconclusive = small, poorly fitted or top-dose-only effect, or effect the other way, or a change in a side signal; the % refers to the signal ratio
#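 Cells were plated overnight at 37 °C, exposed to compound titrations plus EC10 NKH 477 for 3 h, then given CCF4 dye for 2 h at room temperature. Blue/green (460/530 nm) ratio was converted to %Activity and AC50 values calculated.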
# ALOX15 inhib: qHTS Assay for Inhibitors of 15-hLO (15-human lipoxygenase) | hit rate 1.4% among 74,000 | purified 15hLO-1, xylenol orange hydroperoxide absorbance | Polyunsaturated fatty acid lipoxygenase ALOX15 (Homo sapiens), P16050 | Potency, µM (highest dose often 57.1 µM), most hits filed as inhibitors | AID 887, 2007; note: nearly all actives have a fitted effect of over 55% in size
#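 Quantitative HTS in 25 mM Hepes pH 7.5 containing 0.01% Triton X-100: human 15hLO-1 at 40 nM, arachidonic acid at 50 uM, 6 min turnover. Product quantified via ferrous oxidation/xylenol orange, 573:405 nm absorbance ratio.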
# IkB signaling: IkB Signaling. AID 445, 2006. Potency, µM (doses to about 57.1 µM). ABC-DLBCL IkBa-CBG/CBR dual luciferase ratio, 4 h; response scale: scaled: untreated 0%, proteasome inhibitor 100%. hit rate 0.04% among 110,000; active = well fitted curve in the direction sought with a large enough effect in the signal ratio, not every such curve was filed as active; inconclusive = small, poorly fitted or top-dose-only effect, or a change in a side signal; the % refers to the signal ratio;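 note: the direction sought is a rising ratio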
#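 In this assay, an IκBα–CBG68 fusion accumulates when IKK-driven degradation is blocked; native CBR normalizes for cell number. OCI-Ly3 cells were treated 4 h with compound and doxycycline, then green and red light read after Chroma-Glo addition.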
# Tau fil binding: qHTS Assay for Tau Filament Binding. hit rate 2% among 71,000. AID 596, 2007. recombinant tau filaments, thioflavin S fluorescence, 15 h; filaments grown with octadecylsulfate alongside compound. Potency, µM (series often up to 57.1 µM);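 note: actives lower thioflavin S fluorescence by blocking filaments or displacing dye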
# Target sequence (P10636 whole entry, looked up): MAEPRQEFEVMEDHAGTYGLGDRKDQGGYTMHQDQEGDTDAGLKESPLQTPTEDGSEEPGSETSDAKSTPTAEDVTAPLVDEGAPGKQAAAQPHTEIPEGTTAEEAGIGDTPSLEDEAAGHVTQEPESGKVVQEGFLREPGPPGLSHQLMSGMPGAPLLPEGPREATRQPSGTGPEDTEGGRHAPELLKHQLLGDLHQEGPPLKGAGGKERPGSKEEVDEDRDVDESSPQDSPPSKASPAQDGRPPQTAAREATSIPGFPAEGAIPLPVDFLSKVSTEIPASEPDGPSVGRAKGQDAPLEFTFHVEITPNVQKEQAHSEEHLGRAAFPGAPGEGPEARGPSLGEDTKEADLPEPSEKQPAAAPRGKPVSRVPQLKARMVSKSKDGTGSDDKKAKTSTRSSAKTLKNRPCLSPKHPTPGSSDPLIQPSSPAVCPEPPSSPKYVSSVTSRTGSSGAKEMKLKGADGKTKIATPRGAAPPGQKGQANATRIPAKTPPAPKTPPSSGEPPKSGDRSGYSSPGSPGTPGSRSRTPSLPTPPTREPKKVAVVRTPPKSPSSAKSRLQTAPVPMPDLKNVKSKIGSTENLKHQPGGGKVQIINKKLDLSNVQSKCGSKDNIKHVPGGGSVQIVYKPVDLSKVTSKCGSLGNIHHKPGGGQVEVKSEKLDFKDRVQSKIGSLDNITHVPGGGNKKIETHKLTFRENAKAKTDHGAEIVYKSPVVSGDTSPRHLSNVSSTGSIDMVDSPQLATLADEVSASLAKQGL
#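 Recombinant tau protein (human, 1 uM final) plus 30 uM ODS in HEPES pH 7.4 with NaCl, DTT and thioflavine S. Compound present from the start; fluorescence at 510 nm after 15 h, 37 C.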
# Hsp90 Hop PPI: qHTS Assay for Disrupters of an Hsp90 Co-Chaperone Interaction; Hsp90 C-terminal peptide / TPR2A (Hop) interaction, human; hit rate 0.44% among 71,000; Potency, µM (highest dose often 57 µM); AlphaScreen TPR2A-His6 binding biotin-Hsp90 C-terminal peptide; AID 595, 2007; active = well fitted curve in either direction with a large enough effect; inconclusive = small, poorly fitted or top-dose-only effect, or another doubt
# Hits are given with their value; . = inactive; ? = inconclusive; / = not tested or not shown; ! = not confirmed by another sample; [ ] = remark or other dose. The list is not random: actives were taken first. Their share in the collection is about 3.6%. Unless noted, calls come from the whole dose curve; as a rule, active = well fitted curve in the direction sought with a large enough effect; inconclusive = small, poorly fitted or top-dose-only effect, or another doubt; inactive = no such curve, though single readings can be large; an effect the other way counts as inactive or inconclusive.
SMILES,CRE Fsk mod,ALOX15 inhib,IkB signaling,Tau fil binding,Hsp90 Hop PPI
COc1cc2c(cc1OC)C(C(=O)NC1CC1)C1c3ccccc3CCN1C2=O (stereo unspecified),.,.,.,.,.
Cc1c(C(=O)OCCOC(C)C)[nH]c2c1C(=O)CC(c1ccco1)C2 (stereo unspecified),0.501µM,.,?,.,.
Cc1cccc2sc(NC(=O)C3CCCO3)nc12 (stereo unspecified),?,.,.,.,.
Cc1cccc(-c2noc(CCc3ccccc3)n2)c1,.,.,.,.,32µM
CCOC(=O)c1cc(C#N)c(SCc2ccc(C#N)cc2)nc1C,?,.,.,.,.
[O-][N+]1(CC[N+]2([O-])CCCCC2)CCCCC1,.[7.6 µM],.[11.4 µM],.[11.4 µM],.[11.4 µM],.[11 µM]
Cc1ccc2nc(Cl)c3cc(C(=O)N4CCCC(C)C4)sc3c2c1 (stereo unspecified),/,/,.,/,/
CN(Cc1ccccc1)c1ccc(-c2nc(-c3ccco3)no2)cc1[N+](=O)[O-],/,/,.,/,/
COc1ccc(NC(=O)Nc2nnc(SCC(=O)Nc3cccc(C)c3C)s2)cc1,/,/,.,/,/
COc1ccc(-c2nc(-c3cccc(C)c3)no2)cc1OC,?,.,.,.,.
CCOc1ccc2nc(NC(=O)C(CCSC)NS(=O)(=O)c3cccs3)sc2c1 (stereo unspecified),.,15.8µM,.,.,.
O=c1oc2c(CN3CCOCC3)c(O)c(Cl)cc2c2c1CCC2,?,.,.,.,.
CCc1c(C)c2cc(Cl)c(O)c(CN(CC)CC)c2oc1=O,10µM,.,.,.,.
COc1ccc(C2=NOC(C(=O)Nc3ccc(C)cc3)C2)cc1OC (stereo unspecified),?,.,.,.,.
N#Cc1c(N)sc(=S)c2c1CCCC2,.,.,.,.,.
N#Cc1c2n(c3c(=O)n(Cc4ccc(Cl)cc4)cnc13)CCCCC2,3.2µM,.,.,.,.
O=C(Nc1ccc2c(c1)OCO2)N1CCOCC1,.,.,.,.,.
CC(C)=CCC[C@](C)(O)C1CC=C(C)CC1 (stereo partly specified),/,12.6µM,/,/,/
CCCNC(=O)Cc1ncn[nH]1,.,.,.,.,.
CCOC(=O)c1c(C)[nH]c(C(=O)CN2CCOCC2)c1C,?,.,.,.,.
CCCNC(=O)c1cnc2sc(N3CCCCCC3)nn2c1=O,/,/,.,/,/
CCOc1ccc(CCNC(=O)CCc2cn(Cc3ccccc3F)c3ccccc23)cc1OCC,/,/,.,/,/
CC(=O)c1cccc(NC(=O)Nc2cc3sccc3n2C)c1,.,15.8µM,.,3.16µM,.
CCN(CC)Cc1cc(Nc2ccnc3cc(Cl)ccc23)ccc1O,.,.,.,3.16µM,.
CCCN1C(=O)C2(c3ccccc31)c1c(oc3ccc(C)cc3c1=O)C(=O)N2CCOC (stereo unspecified),/,/,.,/,/
SMILES,CRE Fsk mod,ALOX15 inhib,IkB signaling,Tau fil binding,Hsp90 Hop PPI
CCCCOCc1cc(CN2CCN(c3cccc(Cl)c3)CC2)c(O)c2ncccc12,/,/,.,/,/
Cc1cccc(CSc2nncc(=O)[nH]2)c1,?,.,.,.,.
CC(=O)C1=C(C)NC(SCSc2ccccc2)=C(C#N)C1c1cccnc1 (stereo unspecified),?,0.32µM,?,.,.
Oc1ccccc1-c1cc(C(F)(F)C(F)F)[nH]n1,.[7.6 µM],?,?,.[11.4 µM],.[11 µM]
Cc1ccc2oc3c(c(=O)c2c1)C(c1cccc(Cl)c1)N(CCCN1CCOCC1)C3=O (stereo unspecified),?,.,.,12.6µM,.
O=c1cc(-c2ccc(O)cc2)oc2cc(O)cc(O)c12,?,5µM!,?,.,.
COC(=O)C(CCSC)NC(=O)c1c(C)oc2ncn(CC(C)C)c(=O)c12 (stereo unspecified),/,/,.,/,/
COC(=O)CCc1sc(Nc2ccc(OC)cc2)nc1-c1ccc(OC)cc1,/,/,.,/,/
O=C(Nc1sc2c(c1C(=O)NCC1CCCO1)CCC2)c1cc(=O)c2cc(Cl)ccc2o1 (stereo unspecified),/,/,.,/,/
COc1ccc(N2CCN(CCCNC(=O)Nc3ccccc3Cl)CC2)cc1,/,/,.,/,/
Oc1ccccc1C1=NCCNC(C(F)(F)C(F)F)=C1,?,.,.,16µM,.
CCOC(=O)Cc1ccc(NC(=O)N2CCOc3ccc(C)cc32)cc1,/,/,.,/,/
CCOC(=O)c1[nH]c(CSc2nnnn2-c2ccccc2C)c(C(=O)OCC)c1C,2.51µM,.,.,.,.
O=C(c1cccc(F)c1)N1CCN(C(=O)c2cc(-c3ccc(Cl)cc3Cl)on2)CC1,.,15.8µM,?,.,?
c1ccc2c(c1)nnn2Cc1nnc2sc(-c3ccc4c(c3)OCCO4)nn12,.,13µM,.,.,.
COc1ccccc1-c1noc(-c2ccc(NCc3cccnc3)c([N+](=O)[O-])c2)n1,/,/,.,/,/
COc1cc2c(cc1OC)-c1cc(NC3CCCC3)nc(=O)n1CC2,5µM,.,.,.,.
CNC(=O)c1ccc(-c2sc3nc(N4CCOCC4)c4c(c3c2N)CCCC4)o1,?,?,?,.[11.4 µM],.[11 µM]
Cc1ccc(-n2c(=O)c(C#N)cc3c(=O)n4ccccc4nc32)cc1,2.5µM,.,.,.,.
COc1cccc(Cn2c(=O)c(-c3cccs3)nc3cncnc32)c1,?,.,.[11.4 µM],?,.
COc1ccc(C2=NOC(C(=O)NCc3ccc(F)cc3)C2)cc1OC (stereo unspecified),13µM,.,.,.,.
COc1cc(O)c2c(=O)cc(-c3ccccc3)oc2c1,?,.,.[11.4 µM],32µM,.
CN1Cc2sc(N)c(C#N)c2CC1(C)C,10µM,.,.,.,.
CCNc1ncc2nc(-c3cn(C)c4ccccc34)c(=O)n(CCC#N)c2n1,4µM,.,.[11.4 µM],.,.
CCn1c(SCc2nc3ccccc3c(=O)[nH]2)nc2ccccc2c1=O,2.51µM,.,.,.,.
SMILES,CRE Fsk mod,ALOX15 inhib,IkB signaling,Tau fil binding,Hsp90 Hop PPI
CCc1ccc2c(c1)c(=O)c(S(=O)(=O)c1ccccc1)cn2CC(=O)Nc1cc(C)ccc1C,/,/,.,/,/
COc1cc(-c2nc(-c3cccc(C)c3)no2)cc(OC)c1OC,0.79µM,.[11.4 µM],?,.[11.4 µM],?
CCC(CC)c1nn2c(=O)cc(COc3ccc(NC(=O)c4cccc(Cl)c4)cc3)nc2s1,/,/,.,/,/
COc1cccc(Cn2c(=O)c(-c3ccc(F)c(F)c3)nc3cncnc32)c1,?,?,.[11.4 µM],10µM,.
Cc1ccc2c(c1)CCCN2C(=O)Nc1ccc2c(c1)OCO2,?,20µM,.,?,?
COc1ccc2c(=O)c3c(=O)n(Cc4ccco4)c(C(C)C)nc3oc2c1,.,.,.,.,.
Cn1nnnc1Sc1ncnc2scc(-c3ccccc3)c12,0.5µM,.,?,?,.
N#Cc1c(N2CCCC2)nc(N)c2c(N)nc(N3CCCC3)cc12,?,.,.,.,25µM
